Measured values reported in PubChem BioAssay (NCATS).
Results filed as inconclusive are left out. A number with no mark means an inactive call. Calls come from the whole dose curve; as a rule, active = well fitted cell-killing curve with a large enough effect; inconclusive = small, poorly fitted or top-dose-only effect, or effect the other way; inactive = flat fitted curve, though single readings scatter. Where a SMILES comes first, the peptide text is derived from it. The star is where a group is joined. βNA = c1ccc2cc(N*)ccc2c1; Cbz = O=C(OCc1ccccc1)*

tested on: Tov-21-G; test: Primary qHTS to identify gynecologic anti-cancer compounds using libraries of approved drugs and bioactive compounds (AID 1345084); settings: Gynecologic cancer cell panel viability, ATPlite luminescence, 48 h; series mostly up to 57.5 µM; activity change, negative = cytotoxicity: at the top concentration; note: nearly all actives have a fitted effect of over 55% in size
How it was run: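 48 h compound exposure at 37 C, 5% CO2; five-point qHTS. ATPlite luminescence readout of cell ATP.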
% is set by controls: 0 for no effect and ±100 for the full control effect.

Compared with `Cc1ccccc1N1CCN(S(=O)(=O)C[C@]23CC[C@H](C[C@@H]2NC(=O)[C@@H](N)CCS(C)(=O)=O)C3(C)C)CC1`, `CC(C)c1ccc2c(c1)CCC1[C@](C)(C(=O)O)CCC[C@]21C` (stereo partly drawn) is higher in “activity change, negative = cytotoxicity” value: 2.05% for the first, 9.87% for the second.

Going from `Nc1ncnc2c1c(COc1cccc(Cl)c1)nn2C1CCOCC1` to `CCNC(=O)OC1CCN(c2nncc3cc(OC)c(OC)cc23)CC1`, the “activity change, negative = cytotoxicity” value rises from -17.9% to -0.288%.

Compared with `C=C1C(=O)O[C@@H]2C[C@]3(C)[C@@H](CCC(C)=O)[C@@H]3C[C@H]12`, `CC(C)=C1C[C@@]2(C)C(=CC1=O)CC[C@@H](O)[C@@H]2C` is higher in “activity change, negative = cytotoxicity” value: -16.8% for the first, -7.67% for the second.

First: Cc1ccccc1-n1nc(-c2c(-c3ccc(F)cc3)nn3c2NC[C@@H](CO)C3)ccc1=O
Second: Cc1nc2cc(-c3cc(F)cc(C#N)c3)ccc2s1
The “activity change, negative = cytotoxicity” value of the first is higher: -3.63% for the first, -8.87% for the second.

Compared with `C=C(C)C(O)COc1ccc(CC(=O)O)cc1` (stereo not drawn), `CC(C)CC(NC(=O)OCc1ccccc1)C(=O)NC(CC(C)C)C(=O)NC(CCC(=O)O)C(=O)Nc1ccc2ccccc2c1` (stereo not drawn) (Cbz-Leu-Leu-Glu-βNA; configuration not given here) is lower in “activity change, negative = cytotoxicity” value: 2.56% for the first, 0.414% for the second.

With `C=C(CCO[C@@H]1O[C@H](CO)[C@@H](O)[C@H](O)[C@H]1O)C(=O)O` the “activity change, negative = cytotoxicity” value was 5.08%.

First: O=C(OCc1ccccc1O[C@@H]1O[C@H](CO)[C@@H](O)[C@H](O)[C@H]1O)C1(O)C=CCCC1O (stereo partly drawn)
Second: COC(=O)C1=C[C@@H](O)[C@@H](O)[C@H](O[C@@H]2O[C@H](CO)[C@@H](O)[C@H](O)[C@H]2OC(=O)/C=C/c2ccccc2)C1
The “activity change, negative = cytotoxicity” value of the first is lower: -2.86% [at 25.3 µM] for the first, -1.8% [at 25.3 µM] for the second.

First: C=C1C(=O)O[C@@H]2/C=C(\C)CC/C=C(\C(=O)O[C@@H]3O[C@H](CO)[C@@H](O)[C@H](O)[C@H]3O)CC[C@@H]12
Second: COC(=O)c1ccc(OC)cc1O[C@@H]1O[C@H](CO[C@@H]2OC[C@@H](O)[C@H](O)[C@H]2O)[C@@H](O)[C@H](O)[C@H]1O
The “activity change, negative = cytotoxicity” value of the first is lower: -17% [at 25.3 µM] for the first, 11% [at 25.3 µM] for the second.

Going from `CC1(C)C(=O)N2c3ccccc3C(O)(CC(C(=O)O)n3cnc4ccccc4c3=O)C2N1O` (stereo not drawn) to `COC(=O)C(CC1(O)c2ccccc2N2C(=O)C(C)(C)N(O)C21)n1cnc2ccccc2c1=O` (stereo not drawn), the “activity change, negative = cytotoxicity” value rises from -1.32% [at 25.3 µM] to 4.12% [at 25.3 µM].

Going from `O=C(O)Cc1cn([C@@H]2OC[C@@H](O[C@@H]3O[C@H](CO)[C@@H](O)[C@H](O)[C@H]3O)[C@H](O)[C@H]2O[C@@H]2O[C@H](CO)[C@@H](O)[C@H](O)[C@H]2O)c2ccccc12` to `COc1ccc(C2C(C(=O)O)C(C(=O)O)C2c2ccc(OC)cc2O[C@@H]2O[C@H](CO)[C@@H](O)[C@H](O)[C@H]2O)c(O[C@@H]2O[C@H](CO)[C@@H](O)[C@H](O)[C@H]2O)c1` (stereo partly drawn), the “activity change, negative = cytotoxicity” value falls from 2.96% [at 25.3 µM] to -6.74% [at 25.3 µM].

First: CC(C)C1CCC(CO)=CC1/C=C(\CO)C(=O)OCC1(O)CCC(C(C)C)C2C=C(C(=O)O)COC(=O)C21 (stereo not drawn)
Second: C=C[C@@]1(C)CCC2=C([C@H]1OC(C)=O)[C@H](OC(C)=O)CC1[C@](C)(C(=O)OC)CC[C@H](OC(C)=O)[C@]21C (stereo partly drawn)
The “activity change, negative = cytotoxicity” value of the first is higher: 6.89% [at 25.3 µM] for the first, 2.62% [at 25.3 µM] for the second.

First: CCC(C)/C=C(C)/C=C/C1=CC2=C(Cl)C(=O)C(C)(OC(C)=O)C(=O)C2=CN1C(CCC(=O)O)C(=O)O (stereo not drawn)
Second: C/C=C/C=C/C(O)=C1/C(=O)[C@]2(C)C(=O)[C@@](C)(O)[C@H]1[C@H]([C@@]1(C)OC(=O)C(C)=C1O)[C@H]2C(=O)CC/C=C/C
The “activity change, negative = cytotoxicity” value of the first is lower: -5.49% [at 25.3 µM] for the first, 2.28% [at 25.3 µM] for the second.

Compared with `COc1cc(C(=O)OC[C@@]2(O)CO[C@@H](O[C@H]3[C@H](Oc4ccc(O)cc4)O[C@H](CO)[C@@H](O)[C@@H]3O)[C@@H]2O)cc(OC)c1O`, `CC(=O)OC[C@]12[C@@H](OC(=O)c3ccoc3)C[C@@H]3[C@@H](OC(C)=O)[C@]1(OC3(C)C)[C@@](C)(O)C[C@H](OC(=O)c1ccoc1)[C@@H]2OC(=O)c1ccoc1` is higher in “activity change, negative = cytotoxicity” value: -1.11% [at 25.3 µM] for the first, 0.188% [at 25.3 µM] for the second.

First: CC1(C)O[C@H]2CC(=O)OC[C@@]23C1=C(O)C(=O)[C@]1(C)C3CC[C@@]2(C)[C@H](c3ccoc3)OC(=O)[C@H]3O[C@]321 (stereo partly drawn)
Second: CC[C@H]1OC(=O)[C@H](C)C(=O)[C@H](C)[C@@H](OC2O[C@H](C)C[C@H](N(C)C)[C@H]2O)[C@@H](C)C[C@@H](C)C(=O)/C=C/[C@]1(C)O (stereo partly drawn)
The “activity change, negative = cytotoxicity” value of the first is lower: -0.963% [at 25.3 µM] for the first, -0.351% [at 25.3 µM] for the second.

Compared with `C/C(=C/CO)CC[C@H]1[C@]2(C)C[C@H](O)CC(C)(C)[C@H]2CC[C@]1(C)O`, `CC(=O)OC/C(=C/C(=O)O)CC[C@@H]1C(CO)=CC[C@@H]2C(C)(C)CCC[C@@]12C` is lower in “activity change, negative = cytotoxicity” value: -3.16% [at 38.5 µM] for the first, -4.02% [at 38.5 µM] for the second.

First: C[C@@H]1C[C@@H](O)[C@@]23CO[C@]2(CO)CCC[C@@H]3[C@@]12C[C@@H](c1ccoc1)OC2=O
Second: CC1CC2OCC3(O)CCC(O)C(C14CC(c1ccoc1)OC4=O)C23CO (stereo not drawn)
The “activity change, negative = cytotoxicity” value of the first is lower: -4.82% [at 38.5 µM] for the first, 5.48% [at 38.5 µM] for the second.

Going from `CC(CC12CCCN1C(=O)C1CCCN1C2=O)OC(N)=O` (stereo not drawn) to `CC1=CCC[C@@H]2[C@@](C)(CCc3ccoc3)[C@H](C(=O)O)CC[C@@]12C`, the “activity change, negative = cytotoxicity” value rises from 1.35% [at 38.5 µM] to 4.2% [at 38.5 µM].

First: CC12CC34CC(O)C5C(CO)(CO)CC(=O)CC5(C)C3CC1C2C4 (stereo not drawn)
Second: COc1ccc(O[C@@H]2O[C@H](CO)[C@@H](O)[C@H](O)[C@H]2O)cc1OC
The “activity change, negative = cytotoxicity” value of the first is lower: -1.99% [at 38.5 µM] for the first, 1.04% [at 38.5 µM] for the second.

Compared with `COc1cc2c(c(OC)c1O)C(c1ccc(O)cc1)C1C(=O)OC3C(COC(=O)C1=C2)OC(CO)(OC1OC(COC(=O)/C=C/c2ccc(OC4OC(C)C(O)C(O)C4O)cc2)C(O)C(O)C1O)C3O` (stereo not drawn), `C=CC(C)(CC/C=C(\C)C(=O)OC[C@H]1O[C@@H](OC(C)(C=C)CC/C=C(\C)C(=O)O[C@H]2[C@H](O)[C@@H](O)[C@H](OC(C)(C=C)CC/C=C(\C)C(=O)O)O[C@@H]2CO)[C@H](O)[C@@H](O)[C@@H]1O)O[C@@H]1O[C@H](CO)[C@@H](O)[C@H](O)[C@H]1O` (stereo partly drawn) is higher in activity change, negative = cytotoxicity: -2.98% [at 11.6 µM] for the first, -2.47% [at 11.6 µM] for the second.

`C[C@@H]1O[C@@H](O[C@H]2[C@H](OC(=O)[C@]34CCC(C)(C)C[C@H]3C3=CCC5[C@@]6(C)C[C@@H](O)[C@@H](O)[C@@](C)(CO)C6[C@H](O)C[C@@]5(C)[C@]3(C)CC4)OC[C@H](O)[C@@H]2O)[C@H](O)[C@H](O)[C@H]1O[C@@H]1OC[C@@H](O)[C@H](O[C@H]2O[C@H](C)[C@@H](O)[C@H](O)[C@@H]2O)[C@H]1O` (stereo partly drawn) gave an activity change, negative = cytotoxicity of 0.722% [at 11.6 µM].
